# Test results: PubChem BioAssay (NCATS)
# Inconclusive results are not listed. Calls of active or inactive are those of the source. Unless noted, calls follow the shape of the dose curve; as a rule, active = well fitted curve in the direction sought with a large enough effect; inconclusive = small, poorly fitted or top-dose-only effect, or another doubt; inactive = no such curve, though single readings can be large; an effect the other way counts as inactive or inconclusive.
# Assays:
# [1] = P-glycoprotein substrates identified in KB-8-5-11 adenocarcinoma cell line, qHTS therapeutic library screen (AID 1346987); also: nearly all actives have a fitted effect of over 65% in size; also: potency is read from the fitted curve at half-maximal effect
# Outline: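 KB-8-5-11: colchicine-selected sub-line of KB-3-1 over-expressing P-gp; assay medium lacked colchicine. 72 h drug exposure at 37 degree C, CellTiter-Glo.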
# [2] = system: Zika virus NS2B-NS3 protease (unlinked complex); experiment: Primary screen GU Rhodamine qHTS for Zika virus inhibitors: Unlinked NS2B-NS3 protease assay (AID 1347159); also: % is scaled to controls: 0 for no effect and ±100 for the full control effect; nearly all actives have a fitted effect of over 60% in size
# Outline: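 Compounds, tested up to 114 microM, were incubated for 15 minutes with 25 nM unlinked NS2B-NS3 protease at pH 8.0. Cleavage of 1.5 microM Rhodamine110 substrate was then followed by fluorescence for 15 minutes.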
# [3] = biological target: Cytochrome P450 2D6 (Homo sapiens) (UniProt P10635); experiment: Cytochrome P450 family 2 subfamily D member 6 (CYP2D6) small molecule antagonists: luciferase biochemical (cell-free) qHTS assay (AID 1645840; active = well fitted curve in the direction sought with a large enough effect in the repeat runs; an effect the other way counts as inactive or inconclusive; also: nearly all actives have a fitted effect of over 55% in size; also: potency is read from the fitted curve at half-maximal effect; as to activity change, negative = inhibition: % is scaled to controls: 0 for no effect and ±100 for the full control effect)
# Cytochrome P450 2D6 (Homo sapiens), sequence (P10635 whole entry, looked up): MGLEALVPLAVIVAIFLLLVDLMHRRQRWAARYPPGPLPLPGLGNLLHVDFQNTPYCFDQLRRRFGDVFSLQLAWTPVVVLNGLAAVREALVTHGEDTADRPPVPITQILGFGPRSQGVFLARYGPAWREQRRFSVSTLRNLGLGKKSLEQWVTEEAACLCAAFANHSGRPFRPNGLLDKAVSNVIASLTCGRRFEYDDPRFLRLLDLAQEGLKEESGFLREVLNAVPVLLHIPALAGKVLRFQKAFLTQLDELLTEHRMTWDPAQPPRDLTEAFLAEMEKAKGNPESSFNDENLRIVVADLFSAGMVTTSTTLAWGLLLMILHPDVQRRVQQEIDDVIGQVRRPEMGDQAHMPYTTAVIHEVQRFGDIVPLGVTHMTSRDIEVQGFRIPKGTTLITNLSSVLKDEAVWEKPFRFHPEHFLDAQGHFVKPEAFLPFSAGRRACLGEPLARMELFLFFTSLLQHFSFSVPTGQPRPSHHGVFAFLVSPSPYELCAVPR
# Outline: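 P450-Glo luminescent screen: recombinant CYP2D6 enzyme–proluciferin substrate mix preincubated with compound 10 min at room temperature, then NADPH regeneration added for 1 h at room temperature. Detection reagent added for 20 min; luciferin light read as relative luminescence units.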
# [4] = biological target: Cytochrome P450 2C9 (Homo sapiens) (UniProt P11712); experiment: Cytochrome P450 family 2 subfamily C member 9 (CYP2C9) small molecule antagonists: luciferase biochemical (cell-free) qHTS assay (AID 1645842; active = well fitted curve in the direction sought with a large enough effect in the repeat runs; an effect the other way counts as inactive or inconclusive; also: potency is read from the fitted curve at half-maximal effect; nearly all actives have a fitted effect of over 55% in size)
# Cytochrome P450 2C9 (Homo sapiens), sequence (P11712 whole entry, looked up): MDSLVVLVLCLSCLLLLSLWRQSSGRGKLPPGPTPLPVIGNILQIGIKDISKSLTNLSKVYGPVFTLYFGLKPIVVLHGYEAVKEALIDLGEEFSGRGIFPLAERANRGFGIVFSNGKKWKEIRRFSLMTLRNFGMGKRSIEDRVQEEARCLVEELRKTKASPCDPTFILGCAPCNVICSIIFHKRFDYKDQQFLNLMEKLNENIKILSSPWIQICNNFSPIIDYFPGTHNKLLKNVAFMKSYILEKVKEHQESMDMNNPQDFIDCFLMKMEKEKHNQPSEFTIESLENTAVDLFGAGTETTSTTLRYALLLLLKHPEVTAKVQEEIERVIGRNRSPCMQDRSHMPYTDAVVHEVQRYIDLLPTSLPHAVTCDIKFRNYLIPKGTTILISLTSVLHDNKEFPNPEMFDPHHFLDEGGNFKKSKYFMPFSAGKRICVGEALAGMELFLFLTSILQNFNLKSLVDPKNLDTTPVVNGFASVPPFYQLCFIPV
# Outline: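 Luminescence, after 20 min with luciferin detection reagent, reflected CYP2C9 turnover during a 1 h NADPH-driven reaction at 37C. Enzyme-substrate mix contained 0.4% bovine serum albumin and was preincubated with compound 10 min at room temperature.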
# CRL-7250 = normal cell line; experiment: Cytotoxic Profiling of Annotated Libraries Using Quantitative High-Throughput Screening (AID 1296008); details: Five cell lines viability, CellTiter-Glo ATP luminescence, 48-72 h; max response: stronger effect = lower value; also: nearly all actives have a fitted effect of over 60% in size; also: potency is read from the fitted curve at half-maximal effect; as to max response: % is scaled to controls: 0 for no effect and ±100 for the full control effect
# Outline: (§1)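 Cytotoxicity was measured as CellTiter-Glo ATP luminescence, read after 10 min at room temperature. Compound treatment of the cells lasted 48 or 72 hr at 37 degrees Celsius in a qHTS format.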
# HaCat [5] = experiment: as above; details: Five cell lines viability, CellTiter-Glo ATP luminescence, 48-72 h; max response: stronger effect = lower value
# Outline: as §1
# SKOV3 = experiment: Primary qHTS to identify gynecologic anti-cancer compounds using libraries of approved drugs and bioactive compounds (AID 1345084); details: Gynecologic cancer cell panel viability, ATPlite luminescence, 48 h; series mostly up to 57.5 µM; also: nearly all actives have a fitted effect of over 55% in size; also: potency is read from the fitted curve at half-maximal effect
# Outline: (§2)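 Five-concentration response, 48 h; readout is ATP-driven luciferase luminescence.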
# HACAT [6] = experiment: qHTS assay to identify novel small-molecules to repurpose for Merkel cell carcinoma treatment (AID 1296009); details: MCC and control cell lines, CellTiter-Glo viability, 72 h; at 44.8 µM (top of the series) unless noted; also: nearly all actives have a fitted effect of over 60% in size
# Outline: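 After compound transfer in DMSO, plates were kept 72 hr at 37 degree celsius. Luminescent ATP signal from CellTiter-Glo served as viability measure, normalized against DMSO and no-cell controls.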
# PA-1 = experiment: Primary qHTS to identify gynecologic anti-cancer compounds using libraries of approved drugs and bioactive compounds (AID 1345084); details: Gynecologic cancer cell panel viability, ATPlite luminescence, 48 h; series mostly up to 57.5 µM; also: nearly all actives have a fitted effect of over 55% in size; also: potency is read from the fitted curve at half-maximal effect
# Outline: as §2
# [7] = qHTS to identify inhibitors of the type 1 interferon - major histocompatibility complex class I in skeletal muscle: primary screen against the NCATS Mechanism Interrogation Plate v5.0 (MIPE) Libary (AID 1347411);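 also: plate controls were vehicle for no effect and reference inhibitor for full effect; nearly all actives have a fitted effect of over 65% in size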
# Outline: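 Immortalized human C25cl48 myoblasts with HiBit knocked into endogenous HLA-B*08:01 were stimulated with 4.0 ng/ml IFN-beta and exposed to compounds (11-point 1:3 titration, top 46 uM final) for 24 hrs at 37 C; HiBiT lytic luminescence measured.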
# [8] = qHTS drug screen for cell cycle checkpoint inhibitors in PARPi-resistant BRCA-mutant ovarian cancer cell lines. (AID 1963452; calls by dose curve); details: PEO1/OlaR viability, CellTiter-Glo luminescence, 96 h, stronger effect = lower value
# Outline: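 PEO1, PEO4 and PEO1/OlaR ovarian cancer cells, 600 per well, exposed 96 h at 37C to a dilution series. Viability read by CellTiter-Glo luminescence, normalized to DMSO and empty wells; activity summarized as Z-AUC.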
# [9] = biological target: Catechol O-methyltransferase (Homo sapiens) (UniProt P21964); experiment: Confirmatory Screen for Target Class Profiling of Small Molecule Inhibitors of Methyltransferases (AID 1745852; calls by dose curve; also: potency is read from the fitted curve at half-maximal effect; as to activity change, negative = inhibition: % is scaled to controls: 0 for no effect and ±100 for the full control effect); details: MTase-Glo luminescence, SAH detection, recombinant enzyme; measured here: COMT max response; stronger effect = lower value
# Catechol O-methyltransferase (Homo sapiens), sequence (P21964 whole entry, looked up): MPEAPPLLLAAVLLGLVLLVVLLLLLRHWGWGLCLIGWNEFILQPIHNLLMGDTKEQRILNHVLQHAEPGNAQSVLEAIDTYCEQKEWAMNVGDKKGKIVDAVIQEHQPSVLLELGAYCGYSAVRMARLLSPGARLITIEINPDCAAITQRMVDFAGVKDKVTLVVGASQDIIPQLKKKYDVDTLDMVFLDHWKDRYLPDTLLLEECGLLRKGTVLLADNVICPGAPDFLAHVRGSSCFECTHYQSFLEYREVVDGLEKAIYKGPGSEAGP
# [10] = biological target: Guanidinoacetate N-methyltransferase (Homo sapiens) (UniProt Q14353); experiment: as above; details: activity change, negative = inhibition: at 57.3 µM (top of the series) unless noted
# [11] = biological target: Nicotinamide N-methyltransferase (Homo sapiens) (UniProt P40261); experiment: as above; details: MTase-Glo luminescence, SAH detection, recombinant enzyme; measured here: NNMT max response; stronger effect = lower value
# Nicotinamide N-methyltransferase (Homo sapiens), sequence (P40261 whole entry, looked up): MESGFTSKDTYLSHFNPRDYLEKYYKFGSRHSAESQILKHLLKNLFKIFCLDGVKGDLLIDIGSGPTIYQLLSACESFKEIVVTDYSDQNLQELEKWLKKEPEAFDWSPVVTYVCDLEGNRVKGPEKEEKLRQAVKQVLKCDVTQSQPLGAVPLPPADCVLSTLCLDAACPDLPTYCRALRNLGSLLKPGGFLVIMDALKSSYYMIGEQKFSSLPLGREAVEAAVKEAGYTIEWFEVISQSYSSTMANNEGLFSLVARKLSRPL
# [12] = biological target: Phenylethanolamine N-methyltransferase (Homo sapiens) (UniProt P11086); experiment: as above; details: MTase-Glo luminescence, SAH detection, recombinant enzyme; measured here: PNMT max response; stronger effect = lower value
# Phenylethanolamine N-methyltransferase (Homo sapiens), sequence (P11086 whole entry, looked up): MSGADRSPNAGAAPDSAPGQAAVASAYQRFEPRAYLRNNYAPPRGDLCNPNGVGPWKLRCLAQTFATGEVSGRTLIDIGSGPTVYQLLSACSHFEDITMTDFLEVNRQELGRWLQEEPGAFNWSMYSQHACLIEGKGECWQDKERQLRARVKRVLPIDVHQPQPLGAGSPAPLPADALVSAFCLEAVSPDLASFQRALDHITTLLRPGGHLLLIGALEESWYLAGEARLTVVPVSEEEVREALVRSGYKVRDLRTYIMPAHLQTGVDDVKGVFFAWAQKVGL
# [13] = Confirmatory screen NINDS Rhodamine qHTS for Zika virus inhibitors (AID 1347161); also: potency is read from the fitted curve at half-maximal effect; nearly all actives have a fitted effect of over 60% in size
# Outline: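 Single-chain NS2B-NS3 protease, 25 nM, pH 8.0; compounds preincubated 15 min. Activity: Rhodamine110 release from 1.5 microM substrate over 15 min, room temperature, data fitted to 4-parameter Hill.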
# [14] = Tertiary RLuc qRT-PCR qHTS assay for Zika virus inhibitors (AID 1347169)
# Outline: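 Vero, 1,000 cells/well, o/n 37 C; cpd pinned in DMSO; ZIKV-RLuc Cambodian, MOI 1-2, 48-72 h 37 C; live-cell RLuc substrate, lum read at 1-1.5 h.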
# [15] = measured here: PEO1 parental Z-AUC
compound,measurement,setting,value
O=S(=O)(c1cccc2ccccc12)n1ccc2ccc(N3CCN4CCCC4C3)cc21 (stereo unspecified),Potency,[1],20.6 µM (active)
same,Potency,[2],inactive
same,Potency,[3],2.68 µM (active)
same,Potency,[4],12 µM (active)
same,max response,CRL-7250,-10.4% (inactive)
same,max response,HaCat [5],4.67% (inactive)
same,Potency,SKOV3,inactive
CC/C(=C(\c1ccc(O)cc1)c1ccc(OCCNC)cc1)c1ccccc1,Potency,[2],inactive
same,outcome,CRL-7250,inactive
same,outcome,HaCat [5],inactive
same,outcome,HACAT [6],inactive
same,Potency,PA-1,inactive
same,Potency,SKOV3,inactive
CCOC(=O)c1cccc(CNc2ccc(N(C)C(=O)Nc3ccccc3)cc2)c1,Potency,[2],inactive
same,Potency,[4],0.601 µM (active)
same,Potency,CRL-7250,1.3 µM (active)
same,max response,HaCat [5],-23.2% (inactive)
same,Potency,SKOV3,14.1 µM (active)
CNc1ccc([N+](=O)[O-])cc1-n1cnc(-c2ccc(C(F)(F)F)cc2)c1,Potency,[2],inactive
same,max response,CRL-7250,1.42% (inactive)
same,max response,HaCat [5],-13.4% (inactive)
same,Potency,PA-1,inactive
same,Potency,SKOV3,inactive
CCC[C@@H](NC(=O)N1C(=O)C(CC)(CC)[C@@H]1Oc1ccc(C(=O)N2CCN(C)CC2)cc1)c1ccc2c(c1)OCO2,Potency,[2],inactive
same,Potency,[3],16.9 µM (active)
same,max response,CRL-7250,-1.89% (inactive)
same,outcome,HaCat [5],inactive
same,outcome,HACAT [6],inactive
same,Potency,PA-1,inactive
same,Potency,SKOV3,inactive
O=C(c1ccc(F)c(F)c1Nc1ccc(I)cc1F)N1CC(O)(C2CCCCN2)C1 (stereo unspecified),Potency,[1],18.4 µM (active)
same,Potency,CRL-7250,9.2 µM (active)
same,Potency,HaCat [5],23.1 µM (active)
same,Potency,SKOV3,20 µM (active)
COc1cc(-c2cc(-c3ccc(N4CCNCC4)cc3)cnc2C)cc(OC)c1OC,Potency,[2],inactive
same,Potency,[7],inactive
same,Potency,[3],inactive
same,Potency,[4],19 µM (active)
same,Z-AUC,[8],-1.12 (inactive)
same,Z-AUC,[8]; [15],-0.592
same,Z-AUC,[8]; measured here: PEO4 Z-AUC,-0.59
same,outcome,CRL-7250,inactive
same,outcome,HaCat [5],inactive
same,outcome,HACAT [6],inactive
same,Potency,PA-1,inactive
C=C(C)[C@@H]1CC[C@]2(C(=O)O)CC[C@]3(C)C(CCC4[C@@]5(C)C[C@@H](O)[C@H](O)C(C)(C)C5CC[C@]43C)C12 (stereo partly specified),Potency,[1],inactive
same,max response,CRL-7250,4.85% (inactive)
same,max response,HaCat [5],-24.1% (inactive)
same,Potency,PA-1,inactive
CC(=O)c1c(OCCN2CCCCC2)c(OCCC(C)c2ccc(F)cc2)c2oc(C)nc2c1C (stereo unspecified),Potency,[1],20.6 µM (active)
same,Potency,[2],inactive
same,Potency,[4],19 µM (active)
same,max response,CRL-7250,-7.29% (inactive)
same,outcome,HaCat [5],inactive
same,outcome,HACAT [6],inactive
C=C1CC[C@@H]2[C@](C)(CO)[C@H](O)CC[C@@]2(C)[C@@H]1C/C=C1/C(=O)OC[C@@H]1O,Potency,[2],inactive
same,max response,CRL-7250,-17.3% (inactive)
same,outcome,HaCat [5],inactive
same,outcome,HACAT [6],inactive
CC1CCC2C(C)(C)C(O)CCC2(C)C12Cc1c(O)cc3c(c1O2)CN(C(CCCN=C(N)N)C(=O)O)C3=O (stereo unspecified),Potency,[2],inactive
same,outcome,CRL-7250,inactive
same,outcome,HaCat [5],inactive
same,outcome,HACAT [6],inactive [at 17.4 µM]
same,Potency,SKOV3,inactive
CC(C)N(CCCNC(=O)Nc1ccc(C(C)(C)C)cc1)C[C@H]1O[C@@H](n2cc(Br)c3c(N)ncnc32)[C@H](O)[C@@H]1O,Potency,[2],inactive
same,activity,[9],-65.3%
same,Potency,[10],21.5 µM (active)
same,activity,[11],-73.5%
same,activity,[12],-94.2%
same,Z-AUC,[8],0.222 (inactive)
same,Z-AUC,[8]; [15],0.00626
same,Z-AUC,[8]; measured here: PEO4 Z-AUC,-0.104
same,max response,CRL-7250,-23.7% (inactive)
same,max response,HaCat [5],-3.75% (inactive)
same,Potency,SKOV3,inactive
COCCOCCOc1ccc(C2=N[C@@](C)(C(=O)O)CS2)c(O)c1,Potency,[2],inactive
same,max response,CRL-7250,-74.5% (inactive)
same,max response,HaCat [5],-22.3% (inactive)
OCC(CO)(CO)NCC(O)Cn1c2ccc(Cl)cc2c2cc(Cl)ccc21 (stereo unspecified),Potency,[1],inactive
same,Potency,[2],inactive
same,max response,CRL-7250,-2.15% (inactive)
same,max response,HaCat [5],1.65% (inactive)
same,Potency,PA-1,inactive
COc1ccc2c(c1)C[C@H](C(=O)Nc1ccc(-c3cn[nH]c3)cc1OCCN(C)C)CO2,Potency,[2],inactive
same,activity,[9],-2.58%
same,"activity change, negative = inhibition",[10],-2.48% [at 9.47 µM]
same,activity,[11],-0.41%
same,activity,[12],0.522%
same,Potency,CRL-7250,20.6 µM (active)
same,outcome,HaCat [5],inactive
same,outcome,HACAT [6],inactive
same,Potency,PA-1,inactive
same,Potency,SKOV3,inactive
CC1CCN(c2cc(NC(=O)c3ccccc3)ncn2)CC1,Potency,[1],16.4 µM (active)
same,Potency,[2],inactive
same,Potency,[3],inactive
same,Potency,[4],9.52 µM (active)
same,max response,CRL-7250,-6.14% (inactive)
same,Potency,SKOV3,inactive
CC1CCC(n2c3cnccc3c3cnc(Nc4ccc5c(n4)CCN(C(=O)CO)C5)nc32)CC1 (stereo unspecified),"activity change, negative = inhibition",[7],-18.6% [at 8.44 µM] (inactive)
same,Potency,[3],inactive
same,Z-AUC,[8],0.557 (inactive)
same,Z-AUC,[8]; [15],1.18
same,Z-AUC,[8]; measured here: PEO4 Z-AUC,0.34
same,max response,CRL-7250,-12.2% (inactive)
same,max response,HaCat [5],-0.578% (inactive)
CC1CCN(C(c2ccc(F)cc2)c2ccc(C(C)C(=O)O)cc2-c2ccc(C(F)(F)F)cc2)CC1 (stereo unspecified),Potency,[13],3.12 µM (active)
same,Potency,[14],6.58 µM (active)
same,activity,[9],4.19%
same,"activity change, negative = inhibition",[10],0%
same,activity,[11],-58.6%
same,activity,[12],4.79%
same,max response,CRL-7250,-3.89% (inactive)
same,max response,HaCat [5],1.13% (inactive)
same,Potency,PA-1,inactive
same,Potency,SKOV3,inactive
